High-throughput results deposited in PubChem BioAssay by National Center for Advancing Translational Sciences (NCATS).
The sample as a whole holds a higher share of hits than the screen did.
Sm TGR inh: S. mansoni TGR enzyme inhibition; Q962Y6; purified TGR, DTNB reduction, TNB absorbance 405 nm; Potency, µM (doses to about 114 µM), hits mostly inhibitors; actives 3% (n = 360,000); further: nearly all actives have a fitted effect of over 60% in size
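First, TGR (20 nM dispensed) and NADPH were mixed with compound. Second, a 15 min room-temperature incubation followed. Third, further NADPH and then DTNB were added to start the reaction. Finally, TNB absorbance was monitored kinetically.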
TbPYK inhibitor: inhibitors of Trypanosoma brucei pyruvate kinase | TbPYK enzyme, Kinase-Glo Plus ATP luminescence, 45 min | Q57TT1 | actives 0.12% (n = 410,000) | AID 624173 | Potency, µM (top dose mostly 76.8 µM), actives largely listed as inhibitors; further: nearly all actives have a fitted effect of over 50% in size
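Luminescence from Kinase-Glo Plus, added after a 45-minute room-temperature reaction, served as the end-point read-out. The enzyme and substrate were preincubated with compound before ADP (130 uM final) initiated turnover. Concentration-effect curves came from normalized qHTS data.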
Cycloheximide cs: counter-screen for Shiga toxin inhibitors: cycloheximide protein synthesis inhibition. cell reporter, cycloheximide protein synthesis inhibition counterscreen. AID 2314. actives 12% (n = 300,000). max response, %; in the data active means max response mostly above about 13%, no sharp cut-off; inactive means mostly below about 14%; further: read at 38.3 µM for the half of the compounds with a filed dose
LmPK inh: inhibitors of Leishmania mexicana pyruvate kinase | actives 0.37% (n = 290,000) | Q27686 | purified LmPK, Kinase-Glo ATP luminescence, 1 h | Potency, µM (highest dose often 57.5 µM), actives largely listed as inhibitors
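In 50 mM imidazole pH 7.2 with 7 mM MgCl2, LmPK (0.1 nM) turned over PEP (0.5 mM) and ADP (0.1 mM) for 1 h at room temperature. Luciferase read-out of ATP.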
Shiga toxin inh: Shiga toxin inhibition. AID 2315. actives 9.2% (n = 290,000). inhibition, % at 38.7 µM. Vero cells, Shiga toxin protein synthesis inhibition reporter; in the data active means inhibition mostly above about 28%, no sharp cut-off; inactive means mostly below about 43%
Giardia FBPA inh: blocks Giardia fructose-bisphosphate aldolase activity; Potency, µM (top dose mostly 59.6 µM), most hits filed as inhibitors; actives 0.71% (n = 290,000); AID 2451; A8B2U2; purified Giardia FBPA; further: nearly all actives have a fitted effect of over 55% in size
Target sequence (A8B2U2 whole entry, looked up): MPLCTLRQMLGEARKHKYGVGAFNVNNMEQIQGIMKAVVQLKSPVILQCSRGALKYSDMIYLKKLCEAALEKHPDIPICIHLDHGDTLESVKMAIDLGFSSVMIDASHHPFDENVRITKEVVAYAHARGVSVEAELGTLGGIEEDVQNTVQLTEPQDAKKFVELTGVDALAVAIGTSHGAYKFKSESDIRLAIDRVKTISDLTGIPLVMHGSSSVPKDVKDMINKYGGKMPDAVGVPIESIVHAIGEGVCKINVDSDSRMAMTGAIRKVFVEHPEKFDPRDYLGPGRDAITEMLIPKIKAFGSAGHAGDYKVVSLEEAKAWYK
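Giardia FBPA (40 nM reagent) was preincubated 10 min at RT with compound (up to 57.5 uM final), then substrate plus GAPDH/TPI/NAD/arsenate coupling system with diaphorase/resazurin was added; resorufin fluorescence (525/598 nm) was read after 20 min.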
Of the large screens only hits and unclear results are named; the others gave an inactive call. Unless noted, the call rests on the fitted dose curve; in most records, active means well fitted curve in the direction sought with a large enough effect; inconclusive means small, poorly fitted or top-dose-only effect, or another doubt; inactive means no such curve, though single readings can be large; an effect the other way counts as inactive or inconclusive.

CNS(=O)(=O)c1cccc(C(=O)OCC(=O)c2cc(C)n(CC3CCCO3)c2C)c1 (centres undefined)	none (no result: Cycloheximide cs, LmPK inh, Shiga toxin inh, Giardia FBPA inh)
O=C(CSc1nnc(-c2cccs2)o1)N1CCCCC1	Cycloheximide cs 47.8, Shiga toxin inh 113.4
O=S(=O)(c1ccccc1)N1CCC[C@@]2(CCN(c3ccncc3)C2)C1	none (no result: Sm TGR inh, Cycloheximide cs, LmPK inh, Shiga toxin inh)
Cc1cc(C)c(OCC(=O)NCCCn2nc(C)cc2C)c(C)c1	none (no result: Cycloheximide cs, LmPK inh, Shiga toxin inh, Giardia FBPA inh)
CC(C)(C)C(=O)N1CCc2cc(-c3csc(N)n3)ccc21	LmPK inh inconclusive (no result: Giardia FBPA inh)
Cc1cccc(-n2c(CNC(=O)c3cccc([N+](=O)[O-])c3C)n[nH]c2=S)c1	TbPYK inhibitor 8.9µM
O=C1NC(=S)N(c2ccc(F)cc2)C(=O)/C1=C\c1ccoc1	Sm TGR inh 32µM, TbPYK inhibitor inconclusive, Giardia FBPA inh inconclusive
CCOc1ccc(NC(=O)CCS(=O)(=O)c2cccc3nonc23)cc1	none (no result: Cycloheximide cs, LmPK inh, Shiga toxin inh, Giardia FBPA inh)
COc1cccc(OCc2nc3ccccc3c(=O)n2N)c1	Cycloheximide cs 27, Shiga toxin inh 84
CC1(C)COC(c2cc([N+](=O)[O-])ccc2Cl)=N1	none
O=S(=O)(c1ccc(F)cc1)N(Cc1nc(-c2ccc(Cl)cc2)no1)C1CCCCC1	none (no result: Cycloheximide cs, LmPK inh, Shiga toxin inh, Giardia FBPA inh)
Cc1ccc(C(=O)Nc2nc(C)c(C(=O)Nc3ccc4c(c3)CCC4)s2)cc1	Cycloheximide cs 45, Shiga toxin inh 48
Cc1nc(-c2ccc([N+](=O)[O-])cc2)sc1C(=O)O	Cycloheximide cs 20, LmPK inh 16µM
CCCCOC(=O)c1ccc(NC(=O)COC(=O)CSc2nc(C)cc(C)n2)cc1	Cycloheximide cs 21, Shiga toxin inh 58
Cc1cc(C)n2nc(SCC(=O)Nc3cc(Cl)ccc3C)nc2n1	none (no result: Cycloheximide cs, LmPK inh, Shiga toxin inh, Giardia FBPA inh)
CCCCOC(=O)Nc1ccc(S(=O)(=O)Nn2cnnc2)cc1	none
CCN1CCN(C(=O)C2CCC(=O)N(Cc3cccc(C(F)(F)F)c3)C2)CC1 (centres undefined)	none
O=C(c1ccc(NC(=S)NCc2ccco2)cc1)N1CCCCC1	Sm TGR inh inconclusive
O=C(CSc1ccccn1)c1ccc2c(c1)OCO2	Cycloheximide cs 37, LmPK inh inconclusive, Shiga toxin inh 39
O=c1c(-c2ccccc2)nnc2sc(COc3ccc(Br)cc3)nn12	none
O/N=C/c1ccc2ccccc2c1	Cycloheximide cs 21
CCCN(C(=O)CSCC(=O)Nc1cccc(C)c1)c1c(N)n(Cc2ccccc2)c(=O)[nH]c1=O	none (no result: Giardia FBPA inh)
O=C(Nc1ccc(Cl)cc1)Nc1ccc(-c2cnco2)cc1	Cycloheximide cs 20
COc1ccccc1N1CCN(C(=O)Cn2ncc3c2-c2cc(C)ccc2OC3)CC1	none (no result: Cycloheximide cs, LmPK inh, Shiga toxin inh, Giardia FBPA inh)
Brc1ccc(/C=C/C=N/Nc2nc3ccccc3s2)cc1	Shiga toxin inh 49 (no result: Giardia FBPA inh)
O=C(Nc1ccc(Br)cc1F)c1ccc2c(c1)OCCO2	Cycloheximide cs 21
CCCCn1c(N)c(N(CC(C)C)C(=O)C2=NN(c3ccccc3)C(=O)CC2)c(=O)[nH]c1=O	Sm TGR inh 89µM (no result: Cycloheximide cs, LmPK inh, Shiga toxin inh, Giardia FBPA inh)
O=C(OCC(=O)N1CCc2ccccc21)c1c2c(nc3ccccc13)CCCC2	Cycloheximide cs 34, Shiga toxin inh 62
N#CC(=Cc1ccnc2ccccc12)c1ccccc1	none (no result: Sm TGR inh, Cycloheximide cs, LmPK inh, Shiga toxin inh, Giardia FBPA inh)
O=C(O)CCN1C(=O)c2ccc(NC(=O)CSc3ccccc3)cc2C1=O	none
Cc1nc(SCc2ccccc2)c2ccsc2n1	none
CC(=O)OCCCN1c2ccccc2Nc2nnc(-c3ccccc3)cc21	Cycloheximide cs 36, Shiga toxin inh 68
COc1ccc(Cn2ccnc2SCC(=O)Nc2cc(C(F)(F)F)ccc2Cl)cc1	none (no result: Cycloheximide cs, LmPK inh, Shiga toxin inh, Giardia FBPA inh)
Cc1ccc(S(=O)(=O)N2CCOCC2)cc1NS(=O)(=O)c1ccc(F)c(F)c1	none (no result: Cycloheximide cs, LmPK inh, Shiga toxin inh, Giardia FBPA inh)
O=C(COC(=O)c1cnccn1)c1ccc(OC(=O)c2ccccc2)cc1	none
CC1(CCl)CN1S(=O)(=O)c1ccccc1 (centres undefined)	Sm TGR inh 40µM
CN1CCC(=O)N([C@H](CSc2ccc(Br)cc2)c2ccccc2)CC1	Sm TGR inh inconclusive, Cycloheximide cs 25.0, Shiga toxin inh 63.5
COc1cccc(C2CC(c3cccs3)=NN2S(C)(=O)=O)c1OC (centres undefined)	none
Nc1nc(N)nc(-c2ccccc2-c2nc(N)nc(N)n2)n1	none
Cc1ccc(NC(=O)c2onc(C)c2Cl)cc1	Cycloheximide cs 30, Shiga toxin inh 62
